CHT inh – human CHT choline transport inhibition; 310,000 compounds, 0.86% hits; CHT-expressing cells, membrane potential dye, choline response; hits give low values; B-score at 10 µM; AID 488975;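 active = B-score over 3 SD under the library average, and starting fluorescence ratio not unusually high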;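 also: choline stimulus applied at its EC90 after an EC20 pre-addition; B-score computed on integrated fluorescence ratio after choline addition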
ALR H2O2 inh – blocks human ALR sulfhydryl oxidase activity; P55789; purified ALR, DTT oxidation, H2O2 HRP-luminol luminescence; inhibition, % (test concentration not listed); 290,000 compounds, 3.8% hits;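 active = mean replicate inhibition above about 79%, with every replicate also reaching it, limit read from the data; inconclusive = only one of the two criteria met; inactive = mean below limit and not every replicate reaching it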
PREPL inhibitor – inhibits the human prolyl oligopeptidase-like enzyme; Q4J6C6; recombinant PREPL, fluorescence polarization activity-based probe; inhibition, % at 5.96 µM; 320,000 compounds, 0.68% hits; AID 2751; in the data active = inhibition above about 43%
Target sequence (Q4J6C6 whole entry, looked up): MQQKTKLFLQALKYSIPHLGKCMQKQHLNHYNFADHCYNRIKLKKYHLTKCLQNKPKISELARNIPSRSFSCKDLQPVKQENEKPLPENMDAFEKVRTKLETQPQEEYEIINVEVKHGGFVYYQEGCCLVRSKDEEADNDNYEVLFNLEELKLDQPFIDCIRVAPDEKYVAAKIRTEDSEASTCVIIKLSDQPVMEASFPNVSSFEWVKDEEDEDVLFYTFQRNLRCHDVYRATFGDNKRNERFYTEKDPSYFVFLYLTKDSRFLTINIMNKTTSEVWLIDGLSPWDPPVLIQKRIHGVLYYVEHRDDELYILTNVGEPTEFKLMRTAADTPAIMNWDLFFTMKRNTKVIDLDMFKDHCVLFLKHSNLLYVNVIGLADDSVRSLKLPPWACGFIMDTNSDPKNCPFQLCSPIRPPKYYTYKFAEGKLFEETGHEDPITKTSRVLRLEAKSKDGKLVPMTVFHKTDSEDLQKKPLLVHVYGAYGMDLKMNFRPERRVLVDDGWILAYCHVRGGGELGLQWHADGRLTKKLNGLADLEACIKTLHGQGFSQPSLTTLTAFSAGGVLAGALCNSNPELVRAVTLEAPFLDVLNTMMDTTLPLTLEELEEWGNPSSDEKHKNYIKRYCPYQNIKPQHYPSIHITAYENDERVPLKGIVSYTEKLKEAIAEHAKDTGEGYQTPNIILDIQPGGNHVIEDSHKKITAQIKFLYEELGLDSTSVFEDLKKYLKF
AI-2 QS mod – Vibrio harveyi AI-2 quorum sensing modulation | Vibrio harveyi JMH597 AI-2 luminescence/OD600 ratio, 9 h; hits give low values; strain lacks LuxN and CqsS sensors; 0 = neutral-control median | 300,000 compounds, 0.4% hits | activity change, % at 7.5 µM; in the data active = activity change below about -75%, passing the limit was not always enough; inconclusive = no clear call, values can overlap the other calls;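 also: luminescence divided by OD600 gain over 9 h not by final OD600 alone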
CHT allo act – allosteric activators of human choline transporter CHT; 310,000 compounds, 0.49% hits; B-score at 10 µM; Q9GZV3; CHT-expressing cells, membrane potential dye, choline EC20; hits give high values; LV-AA mutant CHT in HEK293 cells;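 active = initial fluorescence not abnormally high and integrated response B-score, plate-corrected, over 3 SD above library mean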
Numbers stand for hits; 0 = inactive; ? = inconclusive; - = no result given. Most compounds without a hit are left out; they make up all but 5% or so of the library.

SMILES	CHT inh	ALR H2O2 inh	PREPL inhibitor	AI-2 QS mod	CHT allo act
CCCCN(C)C(=O)C1CCC(CNS(=O)(=O)c2ccc3c(c2)CC(C)N3C(=O)C2CC2)CC1 (centres undefined)	0	0	0	0	0
CN1c2ccsc2/C(=N/NC(=O)c2c(F)cccc2F)CS1(=O)=O	0	0	0	0	0
CCOc1ccccc1N1C(=O)CC(Sc2n[nH]c(-c3ccccc3)n2)C1=O (centres undefined)	0	99	0	0	0
CC(C)CN1C(=O)C(=O)N(CC(=O)c2ccc[nH]2)C1=O	0	-	0	0	0
CCn1c(N2CCN(S(=O)(=O)c3ccc(F)cc3)CC2)nc2ccccc21	0	0	0	0	0
COc1cc(/C=C(\C#N)C(=O)NC(C)C)cc(Cl)c1O	0	97.2	0	0	0
c1ccc(Nc2cccc(Nc3ccccc3)c2)cc1	0	97.9	0	0	0
CN(c1ccccc1)S(=O)(=O)c1cc(C(=O)NCCCn2ccnc2)ccc1Cl	-	0	0	-	-
COc1ccc(N(CC(=O)Nc2nccs2)S(=O)(=O)c2c(C)[nH]c(=O)[nH]c2=O)cc1	0	0	0	0	0
Cc1cccc(Nc2nc(-c3sc(C)nc3C)cs2)c1	0	0	0	0	0
Cc1ccc2[nH]c(-c3cccc(N)c3)cc2c1	0	98	0	0	0
CN(C)c1ccc(/C(=N\O)c2ccccc2)cc1	0	94	0	0	0
CCCC[C@@H]1C[C@H]1[C@@H](NC(=O)c1cccs1)c1ccc(C(F)(F)F)cc1	0	0	0	0	0
CCOC(=O)c1cnc(-n2cc(C)cn2)nc1NCc1ccc2c(c1)OCO2	0	0	58.4	0	0
Clc1ccccc1-c1nc2ccccc2[nH]1	0	0	0	0	0
COc1ccc(CC(=O)Nc2cc(Cl)ccc2O)cc1	0	0	0	-94	0
CC(C)c1ccc(S(=O)(=O)Nc2ccc(N3CCOCC3)cc2)cc1	0	0	0	0	0
COc1ccc(CNC(=O)CSc2nnc3c(Cl)cc(C(F)(F)F)cn23)cc1OC	0	0	0	0	0
CCN(CC)CCCn1c2c(c(SCC(=O)Nc3ccc4c(c3)OCCO4)nc1=O)CCC2	0	98.0	0	0	0
Cc1ccc(-n2cccc2C(=O)NS(=O)(=O)c2ccc(C)cc2)cc1	0	0	0	0	0
CCOc1cc(/C=N/OC(C)=O)ccc1OCc1ccccc1	0	0	0	0	0
C(=N\Nc1nc2ccccc2s1)/c1cccs1	0	89.0	0	0	0
CC(C)(C)OC(=O)C[C@@H]1C/C=C\C[C@@H](CC(=O)NCCO)C(=O)NC[C@H](c2ccccc2)OC1=O	-	0	0	-	-
COc1cccc(NC2=C(NCCO)C(=O)c3ccccc3C2=O)c1	0	87	0	0	0
Cc1cc(C)n2cc(CSc3nc4ccccc4[nH]3)nc2n1	0	99	0	0	0
SMILES	CHT inh	ALR H2O2 inh	PREPL inhibitor	AI-2 QS mod	CHT allo act
COc1ccc(NCC(O)Cn2cnc3c2c(=O)n(C)c(=O)n3C)cc1 (centres undefined)	0	98	0	0	0
CCCc1cn(S(=O)(=O)c2ccc(OC)cc2OC)nc1N	0	98.0	0	0	0
Nc1ccc(Oc2ccccc2-c2ccccc2)cc1	0	99	0	0	0
Cc1ccccc1-c1nc(CS(=O)CC(=O)NCc2ccccn2)c(C)o1 (centres undefined)	0	98.5	0	-	0
CCN(CC)CCC(c1ccc(N(C)C)cc1)c1c(O)cc(OC)cc1OC (centres undefined)	0	99.4	0	0	0
CCc1c(C)sc(NC(=O)c2cc(C3CC3)on2)c1C#N	0	94	0	0	0
Cc1ccc(C(=O)OCC(=O)N2CCC(c3ccccc3)=N2)cc1	-	0	0	-	-
COc1cc(/C=C(\C#N)C(=O)NCCc2ccccc2)cc(OC)c1O	0	0	0	0	0
O=C(CN1CCN(c2ccccc2)CC1)Nc1cccc([N+](=O)[O-])c1	0	0	0	0	0
Cc1cccc(C)c1Nc1c(-c2ccsc2)nc2ncccn12	0	98	0	0	0
CC1CCCCN1C(=O)c1ccc(CS(=O)(=O)Cc2ccccc2)cc1 (centres undefined)	0	0	0	0	0
CCN(CC)c1ccc(NC(=O)CSc2nnc3nc(C)cc(C)n23)cc1	0	99	0	0	0
COc1ccc(/C=C2/SC(=S)N(NS(=O)(=O)c3ccc(C)cc3)C2=O)cc1	-5.6	-	0	0	0
O=C(O)C1CSC(c2coc3ccccc3c2=O)N1 (centres undefined)	0	99	0	0	0
COCCn1c(SCC(=O)Nc2ccc3[nH]c(=O)[nH]c3c2)nc2ccccc21	-	91	0	-	-
O=C(Oc1ccc(-c2nnco2)cc1)c1ccco1	0	0	0	0	0
Cc1cc(=O)[nH]c(SCC(=O)Nc2ccccc2[N+](=O)[O-])n1	0	0	0	0	0
Nc1cccc(-c2cn3cccnc3n2)c1	0	99	0	0	0
COc1ccccc1CNC(=O)CN1C(=O)N(C)C2(CCCCC2)C1=O	-	-	0	-	-
NC(=S)N=Nc1ccc(NN=C(N)N)cc1	0	98	0	0	0
NS(=O)(=O)c1ccc(CCNC(=O)CN2CCCCCC2)cc1	0	-	0	0	0
Cc1ccccc1CSCC(=O)NCCSc1ccccn1	0	0	0	0	0
CCc1ccc(C(=O)NNc2ccc(Cl)cc2)cc1	0	0	0	0	0
O=C(N/N=C/c1c(O)n(-c2ccc(Cl)cn2)c(=O)c2ccccc12)C1CC1	0	95	0	0	0
COc1ccc(C(=O)CSC2=C(C#N)C3(CCCCC3)C(C#N)=C(N)N2)cc1	0	87	0	0	0
SMILES	CHT inh	ALR H2O2 inh	PREPL inhibitor	AI-2 QS mod	CHT allo act
CC(C)C(=O)Nc1ccc2c(c1)nc1n2CCSC1	0	99	0	0	0
Fc1ccc(-c2csc3ncnc(N4CCN(Cc5ccccc5)CC4)c23)cc1	0	0	0	0	0
Cc1cc(C(=O)CCl)c(C)n1-c1cccc(S(=O)(=O)N2CCOCC2)c1	0	0	0	0	0
O=C(Nc1ccc(S(=O)(=O)Nc2ccccc2)cc1)C1COc2ccccc2O1 (centres undefined)	0	0	0	0	0
CC(=O)c1sc(NC(=O)COc2ccc(C(C)C)c(C)c2)nc1C	0	-	0	0	0
Cc1ccc(NCc2nc3ccccc3n2C)c(C)c1	0	97.5	0	0	0
Cc1[nH]n(-c2ccc([N+](=O)[O-])cc2)c(=O)c1C=NCCN1CCN(C(=O)C(C)C)CC1	0	0	0	0	0
O=C(CN1C(=O)S/C(=C\C=C\c2ccccc2)C1=O)Nc1ccc(C(=O)O)cc1	0	98	0	0	0
Cc1ccc(Sc2ccc(N)cn2)cc1	0	0	0	0	0
Cc1c(C)c2cccnc2c2ncccc12	-	0	0	-	-
Nc1nc(-c2ccc3ccccc3c2)cs1	0	98	0	0	0
CC1CCCC(NC(=O)COC(=O)c2cc(=O)[nH]c3ccccc23)C1C (centres undefined)	-	0	0	-	-
CCOC(=O)N1CCN(c2c(NCCCN(CC)CC)c(=O)c2=O)CC1	0	0	0	0	0
CCc1nn(CC(=O)Nc2cc(C)ccc2C)c(=N)s1	0	0	0	0	0
CCOc1ccc(C(=O)CCC(=O)NNC(=O)CCN2CCN(c3ccccc3)CC2)cc1	-	95.1	0	-	-
O=C(CC(C(=O)O)c1ccccc1)Nc1ccccc1 (centres undefined)	0	0	0	0	0

Bioassay records deposited in PubChem by several laboratories.
